# From PubChem BioAssay
# The source made the active and inactive calls. Unless noted, how the calls were made is not given here.
# Tests used:
# [1] = tested on: Wnt5a (protein binding on small-molecule microarray); assay: Wnt5a binders on small-molecule microarray, primary screen, biophysical, 635/667 nm fluorescence (AID 1142); conditions: 635 nm fluorescence, higher = more signal;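 further: fluorescence read at 667 nm with signal to noise per printed feature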
# [2] = cell viability in Huh7 cells, primary screen, cytotoxicity control for HCV replication inhibitor project, CellTiter-Glo luminescence, basal, 48 h (AID 1143); conditions: Huh7 HCV replicon, higher = more signal, called active from +8 up or from −8 down;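 further: Huh7 hepatoma cells carrying a hepatitis C replication reporter with no stimulus; test concentration not given here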
# [3] = P. aeruginosa biofilm formation inhibitors, primary screen, PAO1 strain, BacTiter-Glo luminescence, LB-PBS (AID 1144); conditions: 12 h, higher = more signal
# [4] = CREB reporter modulators without forskolin, primary screen, cell-based, PC12, CRE-LacZ reporter, unstimulated (AID 1145); conditions: no forskolin, luminescence, 4.5 h, higher = more signal, called active from +8 up or from −8 down
# [5] = CREB reporter modulators under forskolin, primary screen, cell-based, PC12, CRE-LacZ reporter, forskolin-stimulated (AID 1146); conditions: luminescence, 4.5 h, higher = more signal, called active from +8 up or from −8 down;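 further: PC12 cells with 6xCRE LacZ reporter stimulated by forskolin 10 µM; beta-galactosidase reporter signal reflecting CREB driven transcription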
# [6] = target: Streptavidin (Streptomyces avidinii) (UniProt P22629); assay: streptavidin binders on small-molecule microarray, primary screen, artefact control for SMM compound annotation, biophysical, 635/667 nm fluorescence (AID 1147); conditions: streptavidin binding, higher = more signal;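 further: signal reflects streptavidin binding to arrayed compounds as a control protein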
# [7] = small-molecule binders of probe aInhba, primary screen, biochemical, small-molecule microarray, 635/667 nm fluorescence (AID 1148); conditions: higher = more signal;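 further: score merges 667nm spot fluorescence with signal-to-noise for antibody binding to printed compounds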
# [8] = target: Torsin-1A (Homo sapiens) (UniProt O14656); assay: torsin A binders from cell lysate, primary screen, small-molecule microarray, wild-type, 635/667 nm (AID 1149); conditions: COS7 hTOR1A-WT lysate, 635 nm fluorescence, higher = more signal
# [9] = target: Torsin-1A (Homo sapiens) (UniProt O14656); assay: small-molecule binders of mutant TOR1A in lysate, primary screen, cell lysate, small-molecule microarray, COS7 lysate, 635/667 nm fluorescence (AID 1150); conditions: COS7 hTOR1A mutant lysate, 635 nm fluorescence, higher = more signal;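 further: score pools 667 nm emission and signal to noise measuring lysate protein binding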
# [10] = tested on: Sonic hedgehog protein (Shh); assay: small-molecule binders of Shh protein, primary screen, biochemical, small-molecule microarray, 635/667 nm fluorescence (AID 1151); conditions: small-molecule microarray binding, 635 nm fluorescence; higher = more signal;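 further: Shh protein binding to compounds spotted on small-molecule microarray slides; score combines spot fluorescence intensity with signal-to-noise across triplicate slides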
# [11] = E. coli DRC41 culture turbidity changes, primary screen, E. coli filamentation inducer project, strain DRC41, OD650, 48 h (AID 1152);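 further: E. coli MC1000 strain DRC41 lacking acrAB efflux pump and sulA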; conditions: E. coli DRC41 (acrAB sulA), higher = more signal, called active from +8 up or from −8 down
# [12] = small-molecule binders of probe aLefty1, primary screen, biochemical, small-molecule microarray, 635/667 nm fluorescence (AID 1153); conditions: higher = more signal;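 further: score merges spot fluorescence with signal-to-noise ratio from the scanned slide images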
# [13] = PSAC antagonists in infected red cells, primary screen, cell-based, P. falciparum Indochina, OD700, 1 h (AID 1154); conditions: P. falciparum Indochina infected RBC osmotic lysis, higher = more signal, called active from +8 up or from −8 down
# [14] = PSAC antagonists in infected red cells, primary screen, cell-based, P. falciparum Indochina, OD700, 2 h (AID 1155);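 further: lysis reports solute entry through the parasite surface anion channel PSAC; channel blockers reduce lysis of infected cells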; conditions: P. falciparum Indochina infected erythrocytes, osmotic lysis OD700; higher = more signal, called active from +8 up or from −8 down
# [15] = osmotic lysis modulators in infected erythrocytes, primary screen, PSAC antagonist project, cell-based, P. falciparum Indochina, OD700, 3 h (AID 1156); conditions: higher = more signal, called active from +8 up or from −8 down
# [16] = PSAC antagonists in infected red cells, primary screen, cell-based, P. falciparum Indochina, OD700, 18 h (AID 1157); conditions: P. falciparum Indochina infected erythrocytes, osmotic lysis OD700, 18 h; higher = more signal, called active from +8 up or from −8 down
# [17] = modulators of S6 phosphorylation in cells, primary screen, cell-based, A549, cytoblot, luminescence, serum-stimulated (AID 1158); conditions: A549 phospho-S6 cytoblot, 5 h, higher = more signal;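 further: serum-stimulated A549 lung adenocarcinoma cells; signal is phosphorylated S6 detected by cytoblot immunostaining with HRP secondary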
# [18] = target: NADPH oxidase 2 (Homo sapiens) (UniProt P04839); assay: NOX2-dependent H2O2 signal modulators, primary screen, NOX inhibitor project, cell-based, HEK293-NOX2, PMA-stimulated, Amplex Red fluorescence (AID 1159); conditions: 45 min, higher = more signal, called active from +8 up or from −8 down; further: test concentration not given here
# [19] = target: NADPH oxidase 4 (Homo sapiens) (UniProt Q9NPH5); assay: NOX4-dependent H2O2 signal modulators, primary screen, NOX inhibitor project, cell-based, HEK293-NOX4, tetracycline-induced, Amplex Red fluorescence (AID 1160); conditions: 45 min, higher = more signal, called active from +8 up or from −8 down
# [20] = target: NADPH oxidase 5 (Homo sapiens) (UniProt Q96PH1); assay: NOX5-dependent H2O2 signal modulators, primary screen, NOX inhibitor project, cell-based, HEK293-NOX5, Amplex Red fluorescence (AID 1161); conditions: HEK293-NOX5, ionomycin, 45 min, higher = more signal
# Chain of NADPH oxidase 5 (Homo sapiens) (Q96PH1 whole entry, looked up): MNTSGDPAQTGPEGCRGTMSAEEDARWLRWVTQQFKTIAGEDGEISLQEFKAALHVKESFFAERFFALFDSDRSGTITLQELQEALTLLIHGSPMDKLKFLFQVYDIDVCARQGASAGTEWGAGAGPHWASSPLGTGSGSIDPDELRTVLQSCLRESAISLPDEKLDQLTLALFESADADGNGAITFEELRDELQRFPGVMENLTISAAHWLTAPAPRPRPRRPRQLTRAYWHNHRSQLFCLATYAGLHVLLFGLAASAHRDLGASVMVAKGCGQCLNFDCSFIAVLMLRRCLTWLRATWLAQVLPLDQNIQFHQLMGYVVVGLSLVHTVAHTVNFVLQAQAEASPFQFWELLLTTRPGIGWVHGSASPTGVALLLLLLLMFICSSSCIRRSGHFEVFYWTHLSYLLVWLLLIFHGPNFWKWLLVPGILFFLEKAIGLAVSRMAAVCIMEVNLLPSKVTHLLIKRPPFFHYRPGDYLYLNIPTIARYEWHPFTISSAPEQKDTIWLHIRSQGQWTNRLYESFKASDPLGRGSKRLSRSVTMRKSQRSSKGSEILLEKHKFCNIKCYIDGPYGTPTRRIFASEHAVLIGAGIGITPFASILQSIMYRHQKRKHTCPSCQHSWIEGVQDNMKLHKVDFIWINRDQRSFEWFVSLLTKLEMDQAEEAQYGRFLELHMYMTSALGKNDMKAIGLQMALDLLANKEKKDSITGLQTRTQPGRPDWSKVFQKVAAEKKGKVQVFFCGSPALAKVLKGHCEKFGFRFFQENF
# Chain of NADPH oxidase 4 (Homo sapiens) (Q9NPH5 whole entry, looked up): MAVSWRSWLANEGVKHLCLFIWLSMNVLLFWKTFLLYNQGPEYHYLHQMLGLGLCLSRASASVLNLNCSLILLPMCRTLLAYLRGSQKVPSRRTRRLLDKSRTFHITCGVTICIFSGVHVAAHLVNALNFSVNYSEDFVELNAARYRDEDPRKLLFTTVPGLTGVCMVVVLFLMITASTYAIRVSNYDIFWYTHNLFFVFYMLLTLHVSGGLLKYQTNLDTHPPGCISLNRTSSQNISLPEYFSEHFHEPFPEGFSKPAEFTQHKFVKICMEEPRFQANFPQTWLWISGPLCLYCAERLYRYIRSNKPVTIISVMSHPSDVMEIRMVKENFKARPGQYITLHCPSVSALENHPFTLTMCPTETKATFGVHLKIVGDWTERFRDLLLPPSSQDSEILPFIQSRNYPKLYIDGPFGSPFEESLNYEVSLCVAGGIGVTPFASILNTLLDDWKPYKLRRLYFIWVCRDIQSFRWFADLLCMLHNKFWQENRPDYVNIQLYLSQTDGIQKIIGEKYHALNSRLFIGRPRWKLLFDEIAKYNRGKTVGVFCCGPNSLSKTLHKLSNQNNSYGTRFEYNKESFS
# Chain of NADPH oxidase 2 (Homo sapiens) (P04839 whole entry, looked up): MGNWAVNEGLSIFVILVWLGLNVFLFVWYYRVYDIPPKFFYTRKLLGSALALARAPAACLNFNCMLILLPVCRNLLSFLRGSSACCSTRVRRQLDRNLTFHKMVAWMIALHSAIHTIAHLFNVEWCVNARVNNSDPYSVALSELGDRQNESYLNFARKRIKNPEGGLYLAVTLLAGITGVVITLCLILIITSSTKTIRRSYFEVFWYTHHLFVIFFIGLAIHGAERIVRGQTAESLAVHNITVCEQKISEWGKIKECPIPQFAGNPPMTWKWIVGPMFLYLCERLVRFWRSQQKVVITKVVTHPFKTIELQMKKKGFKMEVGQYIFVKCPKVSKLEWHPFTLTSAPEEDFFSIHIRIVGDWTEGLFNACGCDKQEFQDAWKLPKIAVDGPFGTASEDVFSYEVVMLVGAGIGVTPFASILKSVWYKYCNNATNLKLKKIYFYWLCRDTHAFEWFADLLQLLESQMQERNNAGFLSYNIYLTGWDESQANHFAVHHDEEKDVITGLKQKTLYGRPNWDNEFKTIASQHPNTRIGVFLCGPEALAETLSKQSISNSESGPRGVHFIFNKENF
# Chain of Streptavidin (Streptomyces avidinii) (P22629 whole entry, looked up): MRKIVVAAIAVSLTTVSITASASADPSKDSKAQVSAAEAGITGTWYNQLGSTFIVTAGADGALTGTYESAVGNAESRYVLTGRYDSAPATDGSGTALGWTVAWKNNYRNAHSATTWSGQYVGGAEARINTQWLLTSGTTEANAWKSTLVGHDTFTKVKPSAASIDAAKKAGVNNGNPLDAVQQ
# Chain of Torsin-1A (Homo sapiens) (O14656 whole entry, looked up): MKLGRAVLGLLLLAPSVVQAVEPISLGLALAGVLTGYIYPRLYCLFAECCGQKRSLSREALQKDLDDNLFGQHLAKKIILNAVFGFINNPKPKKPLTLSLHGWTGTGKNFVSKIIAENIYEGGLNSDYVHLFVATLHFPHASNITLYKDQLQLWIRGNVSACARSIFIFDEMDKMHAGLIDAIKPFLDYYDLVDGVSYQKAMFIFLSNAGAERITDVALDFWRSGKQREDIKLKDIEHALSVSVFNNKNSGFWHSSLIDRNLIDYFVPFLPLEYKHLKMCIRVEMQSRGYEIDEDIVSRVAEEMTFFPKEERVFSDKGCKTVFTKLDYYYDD
SMILES,composite z-score [1],z-score [2],z-score [3],z-score [4],z-score [5],composite z-score [6],composite z-score [7],composite z-score [8],composite z-score [9],composite z-score [10],z-score [11],composite z-score [12],z-score [13],z-score [14],z-score [15],z-score [16],z-score [17],z-score [18],z-score [19],z-score [20]
COCCOC(=O)N1C(=O)[C@@]2(c3cc(C#CC4=CCCCC4)ccc31)[C@H](C(=O)N1CCN(c3ncccn3)CC1)[C@H]1C(=O)O[C@H](c3ccccc3)[C@H](c3ccccc3)N1[C@@H]2c1ccc(OCCO)cc1,0.572,-0.922 (inactive),-0.38 (inactive),-1.57 (inactive),-0.0728 (inactive),0.832,0.471,0.804,0.606,1.04,-0.0557 (inactive),0.894,5.23 (inactive),1.85 (inactive),0.251 (inactive),0.657 (inactive),0.212,0.977 (inactive),0.645 (inactive),0.934
CCCNC(=O)[C@@]1(C)c2ccccc2C(=O)N(Cc2ccc(OC(F)(F)F)cc2)[C@H]1c1ccc(CO)cc1,-0.0508,-2.65 (inactive),0.28 (inactive),-0.0259 (inactive),-0.326 (inactive),-0.456,0.249,0.243,0.6,0.628,0.707 (inactive),0.15,7.17 (inactive),0.699 (inactive),2.41 (inactive),0.208 (inactive),0.0696,-1.07 (inactive),0.332 (inactive),0.423
[N-]=[N+]=NCc1ccccc1C[C@]1(C(N)=O)N=C(c2ccc(OCCCO)cc2)O[C@H]1c1ccccc1N=[N+]=[N-],0.451,-1.84 (inactive),-0.43 (inactive),-0.254 (inactive),0.248 (inactive),0.978,0.0906,0.0331,0.652,-0.413,0.125 (inactive),0.588,34.1 (active),32.7 (active),2.52 (inactive),3.39 (inactive),-0.59,-3.15 (inactive),-0.457 (inactive),-2.02
C=CCOC(=O)[C@@H]1[C@H]2C(=O)O[C@H](c3ccccc3)[C@H](c3ccccc3)N2[C@H](c2ccc(OCCOC(=O)[C@H]3C[C@H]4C(=O)N[C@@H](CC(C)C)C(=O)N4[C@H]3c3cccc(OCCO)c3)cc2)[C@@]12C(=O)Nc1ccc(I)cc12,0.289,-2.48 (inactive),-0.174 (inactive),0.419 (inactive),-0.0639 (inactive),0.332,0.247,1,1.15,2.06,-0.0888 (inactive),0.185,2.85 (inactive),-0.154 (inactive),0.789 (inactive),-1.24 (inactive),0.456,1.07 (inactive),1.02 (inactive),0.73
CN(C)CCCCCCNC(=O)[C@@H]1C[C@@H]2C(=O)N[C@@H](Cc3ccccc3)C(=O)N2[C@@H]1c1cccc(OCCO)c1,0.154,0.59 (inactive),0.0305 (inactive),-0.122 (inactive),-1.29 (inactive),0.0978,-0.0209,1.15,0.885,1.28,0.392 (inactive),0.073,3.81 (inactive),0.415 (inactive),0.407 (inactive),0.154 (inactive),-0.243,1.08 (inactive),1.4 (inactive),1.4
COc1ccc([Si](C)(C)[C@H]2[C@H](CC(=O)N3CCC[C@H]3CO)O[C@@]3(C(=O)N(Cc4cccc(N5CCC5=O)c4)c4ccccc43)[C@@H]2C)cc1,0.749,-3.02 (inactive),0.596 (inactive),1.66 (inactive),-1.2 (inactive),0.0783,-0.0132,0.633,0.594,1.49,0.689 (inactive),0.233,6.65 (inactive),1.06 (inactive),1.47 (inactive),0.696 (inactive),0.249,1.91 (inactive),0.777 (inactive),4.69
C#C[C@H](O[Si](C#CCCCCCC)(C(C)C)C(C)C)c1ccccc1,-0.348,-0.0715 (inactive),0.0625 (inactive),0.353 (inactive),0.262 (inactive),-0.0246,-0.17,0.236,0.0769,-0.102,0.79 (inactive),-0.468,0.486 (inactive),-0.227 (inactive),-0.177 (inactive),0.433 (inactive),0.482,-1.09 (inactive),-0.782 (inactive),-1.97
CC(C)NC(=O)[C@@H]1c2ccccc2C(=O)N(C2CCCCC2)[C@H]1c1ccc(CO)cc1,0.242,-1.17 (inactive),0.0353 (inactive),-0.529 (inactive),-0.579 (inactive),-0.148,0.152,0.13,-0.28,0.0045,-0.359 (inactive),-0.101,-0.521 (inactive),0.169 (inactive),-0.113 (inactive),-0.136 (inactive),-0.061,0.664 (inactive),0.822 (inactive),0.802
